Data from PubChem BioAssay AID652105 (National Center for Advancing Translational Sciences (NCATS), 2013).
Hit rate of the full screen: of about 330,000 compounds, about 4,100 (1.2%) were called active. Another 2% or so got no clear call; they are omitted. This excerpt belongs to a sample that is enriched for actives. A number with no mark means an inactive call. How the source made its calls: active means max response of -50% or lower; inconclusive means between -30% and -50%; inactive means -30% or higher.

target: Phosphatidylinositol 5-phosphate 4-kinase type-2 alpha (Homo sapiens) (UniProt P48426); experiment: qHTS for Inhibitors of phosphatidylinositol 5-phosphate 4-kinase (PI5P4K); settings: PI5P4Kalpha enzyme, ADP-Glo luminescence, 60 min; active compounds read low; further: value at the top dose of about 77 µM
In short: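 Single end-point luminescence (ADP-Glo) quantified ADP from PI5P4Kalpha turnover; ATP 5 microM final, 1 h at RT, 0.1% CHAPS and 0.28 mM EGTA in HEPES pH 7.4.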
On the % scale 0 is the no-effect control and ±100 the full control effect.

Chain of Phosphatidylinositol 5-phosphate 4-kinase type-2 alpha (Homo sapiens) (P48426 whole entry, looked up): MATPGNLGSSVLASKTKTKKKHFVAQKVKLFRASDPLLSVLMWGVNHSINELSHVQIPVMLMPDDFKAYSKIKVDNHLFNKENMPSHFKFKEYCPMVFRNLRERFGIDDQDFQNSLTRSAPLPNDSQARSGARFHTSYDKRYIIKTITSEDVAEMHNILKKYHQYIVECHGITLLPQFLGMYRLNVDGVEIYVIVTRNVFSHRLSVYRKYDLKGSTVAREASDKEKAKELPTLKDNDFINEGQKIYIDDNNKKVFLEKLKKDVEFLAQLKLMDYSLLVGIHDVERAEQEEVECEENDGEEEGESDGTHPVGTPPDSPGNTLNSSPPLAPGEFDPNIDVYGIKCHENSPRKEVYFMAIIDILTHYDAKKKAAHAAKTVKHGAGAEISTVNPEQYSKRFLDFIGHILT

SMILES | max response
COc1ccc(-c2cc(C(=O)N(C)Cc3ccccc3)c3ccccc3n2)cc1 | 15.4%
CCS(=O)(=O)C1=NSC2=NC(=O)/C(=C\c3ccc(OS(=O)(=O)c4ccccc4)cc3)C(=N)N21 | -73.6% (active)
CCC(=O)NC(=Nc1nc2ccccc2s1)NC(=O)CC | 10.4%
COCc1cccc(-c2csc(C(O)c3ccc(F)cc3)n2)c1 (configuration not stated) | 0.323%
O=C(Nc1nc(-c2ccncc2)cs1)C1COc2ccccc2O1 (configuration not stated) | -62.8% (active)
COC(=O)[C@]12CCCCC=C1N(Cc1ccc3c(c1)OCO3)C(=O)[C@H](CC(=O)NCc1cccs1)C2 | 1.05%
O=C(Cc1c(F)cccc1Cl)Nc1ccc(-n2cnnn2)cc1 | 4.15%
Cc1noc(C)c1-c1ccc(C(=O)NCc2ccncc2)c2occc12 | 1.04%
CCC(CC)C(C(=O)NC1CCCC1)N1CCN(c2cc(C)nc3ccccc23)CC1 (configuration not stated) | -1.13%
Cc1cc(N2C(=O)C(O)=C(C(=O)c3ccc(C)o3)C2c2ccc(OCc3ccccc3)cc2)no1 (configuration not stated) | -59.9% (active)
COc1cccc2c(C)c(C(=O)O)[nH]c12 | -63.9% (active)
CN(C)C(=O)N=NC(=O)N(C)C | -58.3% (active)
S=c1[nH]nc(-c2cc(-c3ccccc3)n[nH]2)n1/N=C/c1c2ccccc2cc2ccccc12 | -58.9% (active)
COc1cccc(-c2cnc3c(NC(C)=O)cc(-c4cccc(NC(C)=O)c4)cn23)c1 | -7.23%
CC1(C)Cc2ccccc2-c2[nH]c(=S)[nH]c(=O)c21 | -19.7%
O=C1c2ccccc2C(=O)N1CCCCCCN1C(=O)c2ccccc2C1=O | 1.45%
O=S1(=O)CCN(C2CCCCCCCCCCC2)CC1 | 7.96%
Cc1ccc2c(CN3CCN(S(=O)(=O)c4ccccc4C(F)(F)F)CC3)cc(=O)oc2c1 | -4.51%
Cc1cccc(C(=O)OCC(=O)Nc2sc3c(c2C#N)CCC3)c1 | -29.9%
OC(c1ccccc1)c1nc(-c2cnc3ccccc3c2)cs1 (configuration not stated) | -0.318%
O=C(N/N=C/c1ccco1)c1ccc(C(=O)N/N=C/c2ccco2)o1 | -70.9% (active)
COC(=O)c1ccc2nc(-c3cccc(Br)c3)c(Cc3ccccc3C(F)(F)F)n2c1 | 4.18%
COc1ccc(S(=O)(=O)/N=C2\C=C(NS(=O)(=O)c3ccccc3)C(=O)c3ccccc32)cc1 | -64.4% (active)
CCCCN1C(=O)C(CC(=O)NCc2cccs2)CC(C(=O)N2CCCCCC2)=C1C (configuration not stated) | 8.96%
CC(C)C1C(=O)N(Cc2cn(CCC3OCCO3)nn2)CCS(=O)(=O)N1Cc1ccc(-c2ccccc2C(F)(F)F)cc1 (configuration not stated) | 22.5%
CC1=C(C(=O)N(C(C)C)C(C)C)CC(CC(=O)NCC2CCCCC2)C(=O)N1Cc1ccccc1 (configuration not stated) | -7.86%

SMILES | max response
CC1CCN(C(=O)COC(=O)CCC(=O)c2cccs2)CC1 | -4%
CN(C)[C@@H]1C(=O)C(C(N)=O)=C(O)[C@@]2(O)C(=O)C3=C(O)c4c(O)ccc(Cl)c4[C@@H](O)[C@H]3C[C@@H]12 | -11.8%
CCOC(=O)[C@]12CCCC=C1N(CCC1=CCCCC1)C(=O)[C@H](CC(=O)NCCCOC)C2 | -1.91%
O=C(O)c1ccccc1/C=N/Nc1ccc(S(=O)(=O)Nc2ccc(Cl)cc2)cc1[N+](=O)[O-] | -7.22%
Cc1ccccc1-c1csc(C(O)c2cccc(Cl)c2)n1 (configuration not stated) | 23.5%
Cc1nn(-c2ccc([N+](=O)[O-])cc2)c(N)c1-c1ccccc1 | -3.48%
O=C(Nc1ccc(S(=O)(=O)Nc2nccs2)cc1)c1cc(-c2ccncc2)nc2ccccc12 | -67.1% (active)
CCN(CC)C(=O)CSC(Nc1cccc(F)c1)=C(C#N)C#N | -66.7% (active)
NC(c1ccccc1)c1csc(NC(=O)Nc2cccc(C(F)(F)F)c2)n1 (configuration not stated) | -16.7%
Cc1ccc(Cc2c(-c3ccc(Cl)cc3)nc3c4ccccc4ccn23)cc1 | 19.7%
COc1ccc(Cc2nnc(NS(=O)(=O)Cc3ccccc3)s2)cc1 | -3.92%
COc1cc(CN2CC(C)CC(C)C2)cc([N+](=O)[O-])c1O (configuration not stated) | 0.224%
COCCNc1ncnc2c1ncn2[C@H]1CN(Cc2ccc(OC)cc2)C[C@@H](CO)O1 | 2.79%
COc1c(C)cc(C(O)c2ncc(-c3cccc(C(F)(F)F)c3)[nH]2)cc1C (configuration not stated) | -7.49%
CC1(C(=O)NS(=O)(=O)c2cccs2)CCN1C(=O)Cc1ccc(-c2ccccc2)cc1 (configuration not stated) | -0.507%
O=C(Nc1ncc([N+](=O)[O-])s1)C1COc2ccccc2O1 (configuration not stated) | -21.4%
CCC(c1nnnn1Cc1ccco1)N(CCc1ccccc1)Cc1cc2cccc(C)c2[nH]c1=O (configuration not stated) | -1.38%
CC(=O)Nc1cccc(-c2cc(NC(C)=O)c3ncc(-c4ccccc4)n3c2)c1 | -5.78%
CC(C)c1cccc(-c2csc(C(O)c3ccccc3)n2)c1 (configuration not stated) | 28.3%
O=C(NNC(=S)NCc1ccco1)C(c1ccccc1)c1ccccc1 | -8.48%
Cc1ccc2nc(-c3ccco3)c(Cc3cccc(Cl)c3)n2c1 | -20%
O=C(c1ccccc1)c1ccc(C(=O)N2CCN(c3ccccc3)CC2)cc1 | 6.71%
Cc1cc(Br)ccc1NC(=O)CCCOc1cc(=O)n(C)c2ccccc12 | 3.17%
NC1=CC(=O)C(=O)c2cccnc21 | -50.3% (active)
COCCCNC(=O)c1ccc(-c2c(C)noc2C)c2ccoc12 | -2.64%
C/C(=N\NC(=O)c1ccc(NS(=O)(=O)c2cccs2)cc1)c1ccc2ccccc2c1 | -63% (active)
